# Assay results as given in PMC7862700, “An all-to-all approach to the identification of sequence-specific readers for epigenetic DNA modifications on cytosine”.
# How the values were obtained:
# Assay in all cases: DAPPL (digital affinity profiling via proximity ligation, sequencing); 10 mM Tris-HCl pH 7.5, 50 mM NaCl, 1 mM DTT, 4% glycerol, room temperature, 30 min; GST-TFs on glutathione beads, 16-mer random dsDNA library, 0.1% formaldehyde crosslink after washing; high values mean tight binding
# FLI1 = biological target: T1, FLI1 (Homo sapiens, UniProt Q01543 1-452); conditions: protein: recombinant; tags: N-terminal GST; dsDNA, one strand shown
# T1 sequence: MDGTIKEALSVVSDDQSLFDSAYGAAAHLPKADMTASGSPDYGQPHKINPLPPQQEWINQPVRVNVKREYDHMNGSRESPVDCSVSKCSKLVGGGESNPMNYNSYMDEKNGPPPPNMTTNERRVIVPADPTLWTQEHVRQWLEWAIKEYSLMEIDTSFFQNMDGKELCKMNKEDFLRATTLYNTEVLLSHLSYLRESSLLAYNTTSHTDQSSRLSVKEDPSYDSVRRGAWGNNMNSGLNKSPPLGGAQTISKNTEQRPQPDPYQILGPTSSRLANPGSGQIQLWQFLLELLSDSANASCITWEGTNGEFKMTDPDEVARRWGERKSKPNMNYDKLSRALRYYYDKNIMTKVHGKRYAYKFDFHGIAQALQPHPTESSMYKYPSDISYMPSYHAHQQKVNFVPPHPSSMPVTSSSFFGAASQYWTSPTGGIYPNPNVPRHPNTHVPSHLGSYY
# How it was run: (§1)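 In yeast, human transcription factors were expressed with a GST fusion, then pulled down on glutathione beads and given DNA barcodes. Pooled with a tag-only sample, they were exposed to 200 nmole of a 16-mer random double-stranded DNA library (Tris/NaCl/DTT/glycerol buffer, room temperature, 30 min), washed, crosslinked with 0.1% formaldehyde, proximity-ligated using BsaI/T4 ligase for 1 h at 37 °C, PCR-amplified and read on an Illumina NextSeq500. Each hexamer's frequency of reads for a factor, divided by the matching frequency for the tag-only sample, gives the binding signal.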
# ELK1 = biological target: T2, ELK1 (Homo sapiens, UniProt P19419 1-428); conditions: protein: recombinant; tags: N-terminal GST; dsDNA, one strand shown
# T2 sequence: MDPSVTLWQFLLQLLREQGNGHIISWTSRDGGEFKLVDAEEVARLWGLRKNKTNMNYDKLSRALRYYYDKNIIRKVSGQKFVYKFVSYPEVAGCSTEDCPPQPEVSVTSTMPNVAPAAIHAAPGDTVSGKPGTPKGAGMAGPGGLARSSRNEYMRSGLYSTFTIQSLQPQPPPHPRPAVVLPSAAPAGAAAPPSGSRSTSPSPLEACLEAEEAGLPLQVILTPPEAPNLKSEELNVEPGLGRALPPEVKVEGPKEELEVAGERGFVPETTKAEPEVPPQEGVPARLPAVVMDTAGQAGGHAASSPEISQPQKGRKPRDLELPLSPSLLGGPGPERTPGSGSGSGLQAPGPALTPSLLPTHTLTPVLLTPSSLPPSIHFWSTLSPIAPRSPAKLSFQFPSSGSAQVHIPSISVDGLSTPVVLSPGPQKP
# How it was run: as §1
# GABPA = biological target: T3, GABPA (Homo sapiens, UniProt Q06546 1-454); conditions: protein: recombinant; tags: N-terminal GST; dsDNA, one strand shown
# T3 sequence: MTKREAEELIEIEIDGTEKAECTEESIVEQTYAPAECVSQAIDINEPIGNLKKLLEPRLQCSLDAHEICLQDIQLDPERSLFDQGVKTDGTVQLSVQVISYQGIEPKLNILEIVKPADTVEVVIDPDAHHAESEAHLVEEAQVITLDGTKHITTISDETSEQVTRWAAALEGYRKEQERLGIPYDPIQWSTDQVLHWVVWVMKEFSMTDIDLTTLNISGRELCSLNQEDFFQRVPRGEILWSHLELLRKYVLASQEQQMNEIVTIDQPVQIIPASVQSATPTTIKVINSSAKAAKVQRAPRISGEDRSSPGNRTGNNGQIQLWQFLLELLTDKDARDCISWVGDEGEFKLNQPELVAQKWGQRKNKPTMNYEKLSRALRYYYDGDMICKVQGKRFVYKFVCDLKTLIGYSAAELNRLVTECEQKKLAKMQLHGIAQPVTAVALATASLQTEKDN
# How it was run: as §1
# ERG = biological target: T4, ERG (Homo sapiens, UniProt P11308 1-479); conditions: protein: recombinant; tags: N-terminal GST; dsDNA, one strand shown
# T4 sequence: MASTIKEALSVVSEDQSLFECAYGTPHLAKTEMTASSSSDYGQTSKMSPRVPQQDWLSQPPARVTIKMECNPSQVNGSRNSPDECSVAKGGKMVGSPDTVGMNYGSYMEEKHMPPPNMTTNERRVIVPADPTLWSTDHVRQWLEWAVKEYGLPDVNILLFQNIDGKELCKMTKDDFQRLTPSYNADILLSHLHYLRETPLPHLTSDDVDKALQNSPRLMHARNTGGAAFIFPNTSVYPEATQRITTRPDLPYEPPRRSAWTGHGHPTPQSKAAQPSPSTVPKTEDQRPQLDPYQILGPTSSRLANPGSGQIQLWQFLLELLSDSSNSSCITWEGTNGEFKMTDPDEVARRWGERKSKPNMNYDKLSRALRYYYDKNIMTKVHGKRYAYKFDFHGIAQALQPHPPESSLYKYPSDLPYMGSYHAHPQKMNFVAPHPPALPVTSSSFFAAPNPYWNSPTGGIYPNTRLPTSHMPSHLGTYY
# How it was run: as §1
# ELF1 = ELF1 (Homo sapiens, UniProt P32519 1-619); conditions: protein: recombinant; tags: N-terminal GST; dsDNA, one strand shown
# Sequence of ELF1 (P32519 whole entry): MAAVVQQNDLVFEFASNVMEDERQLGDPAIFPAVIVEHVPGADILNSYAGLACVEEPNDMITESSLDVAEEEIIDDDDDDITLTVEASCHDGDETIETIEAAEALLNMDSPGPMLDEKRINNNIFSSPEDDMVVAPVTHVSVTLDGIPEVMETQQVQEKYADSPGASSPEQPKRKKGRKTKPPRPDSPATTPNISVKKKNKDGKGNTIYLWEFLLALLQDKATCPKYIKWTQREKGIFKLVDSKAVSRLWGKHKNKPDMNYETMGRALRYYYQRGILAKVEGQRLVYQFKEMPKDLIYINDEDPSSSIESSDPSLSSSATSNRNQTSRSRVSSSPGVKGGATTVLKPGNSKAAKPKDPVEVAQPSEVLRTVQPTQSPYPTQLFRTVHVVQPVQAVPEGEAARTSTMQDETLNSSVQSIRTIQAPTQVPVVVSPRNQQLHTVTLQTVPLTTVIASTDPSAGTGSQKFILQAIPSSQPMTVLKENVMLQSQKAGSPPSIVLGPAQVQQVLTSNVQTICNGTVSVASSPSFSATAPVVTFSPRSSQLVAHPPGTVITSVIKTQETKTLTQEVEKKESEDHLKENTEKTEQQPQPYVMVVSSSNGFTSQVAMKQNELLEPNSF
# How it was run: as §1
# EHF = biological target: T5, EHF (Homo sapiens, UniProt Q9NZC4 1-300); conditions: protein: recombinant; tags: N-terminal GST; dsDNA, one strand shown
# T5 sequence: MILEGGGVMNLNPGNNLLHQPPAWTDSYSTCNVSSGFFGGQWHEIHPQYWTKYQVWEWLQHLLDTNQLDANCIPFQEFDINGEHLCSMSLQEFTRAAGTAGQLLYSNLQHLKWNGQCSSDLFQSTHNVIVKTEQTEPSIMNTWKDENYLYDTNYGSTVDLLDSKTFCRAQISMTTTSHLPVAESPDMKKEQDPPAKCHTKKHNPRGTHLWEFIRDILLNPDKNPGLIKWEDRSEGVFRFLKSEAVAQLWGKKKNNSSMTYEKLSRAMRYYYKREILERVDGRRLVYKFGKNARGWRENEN
# How it was run: as §1
# SPI1 = SPI1 (Homo sapiens, UniProt P17947 1-270); conditions: protein: recombinant; tags: N-terminal GST; dsDNA, one strand shown
# How it was run: as §1
# SPIB = SPIB (Homo sapiens, UniProt Q01892 1-262); conditions: protein: recombinant; tags: N-terminal GST; dsDNA, one strand shown
# Sequence of SPIB (Q01892 whole entry): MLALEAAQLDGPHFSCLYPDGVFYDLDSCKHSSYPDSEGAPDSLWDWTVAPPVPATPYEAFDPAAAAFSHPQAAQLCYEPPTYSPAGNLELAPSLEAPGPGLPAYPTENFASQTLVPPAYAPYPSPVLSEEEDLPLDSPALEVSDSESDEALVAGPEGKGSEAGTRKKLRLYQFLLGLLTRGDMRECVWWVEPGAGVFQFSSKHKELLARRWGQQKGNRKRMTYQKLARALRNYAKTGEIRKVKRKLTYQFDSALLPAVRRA
# How it was run: as §1
# ELK3 = biological target: T6, ELK3 (Homo sapiens, UniProt P41970 1-407); conditions: protein: recombinant; tags: N-terminal GST; dsDNA, one strand shown
# T6 sequence: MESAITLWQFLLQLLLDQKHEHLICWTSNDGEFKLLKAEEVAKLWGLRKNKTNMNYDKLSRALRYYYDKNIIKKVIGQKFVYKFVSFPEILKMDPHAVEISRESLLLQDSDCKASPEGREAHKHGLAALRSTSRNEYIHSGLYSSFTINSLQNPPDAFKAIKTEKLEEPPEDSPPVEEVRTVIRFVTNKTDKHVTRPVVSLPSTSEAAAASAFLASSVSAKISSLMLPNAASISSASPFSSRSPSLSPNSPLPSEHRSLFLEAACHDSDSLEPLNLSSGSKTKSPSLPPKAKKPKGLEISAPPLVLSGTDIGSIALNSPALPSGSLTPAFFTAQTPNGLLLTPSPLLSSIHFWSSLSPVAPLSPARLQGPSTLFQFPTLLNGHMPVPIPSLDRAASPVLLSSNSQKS
# How it was run: as §1
# FEV = biological target: T7, FEV (Homo sapiens, UniProt Q99581 1-238); conditions: protein: recombinant; tags: N-terminal GST; dsDNA, one strand shown
# T7 sequence: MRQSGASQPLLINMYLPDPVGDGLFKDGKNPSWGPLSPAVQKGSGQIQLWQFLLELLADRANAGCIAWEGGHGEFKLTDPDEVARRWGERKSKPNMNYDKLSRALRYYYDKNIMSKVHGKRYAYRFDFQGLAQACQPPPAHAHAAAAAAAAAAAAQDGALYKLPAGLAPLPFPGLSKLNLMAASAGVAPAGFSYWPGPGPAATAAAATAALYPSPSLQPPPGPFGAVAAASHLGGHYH
# How it was run: as §1
# ETV5 = ETV5 (Homo sapiens, UniProt P41161 1-510); conditions: protein: recombinant; tags: N-terminal GST; dsDNA, one strand shown
# Sequence of ETV5 (P41161 whole entry): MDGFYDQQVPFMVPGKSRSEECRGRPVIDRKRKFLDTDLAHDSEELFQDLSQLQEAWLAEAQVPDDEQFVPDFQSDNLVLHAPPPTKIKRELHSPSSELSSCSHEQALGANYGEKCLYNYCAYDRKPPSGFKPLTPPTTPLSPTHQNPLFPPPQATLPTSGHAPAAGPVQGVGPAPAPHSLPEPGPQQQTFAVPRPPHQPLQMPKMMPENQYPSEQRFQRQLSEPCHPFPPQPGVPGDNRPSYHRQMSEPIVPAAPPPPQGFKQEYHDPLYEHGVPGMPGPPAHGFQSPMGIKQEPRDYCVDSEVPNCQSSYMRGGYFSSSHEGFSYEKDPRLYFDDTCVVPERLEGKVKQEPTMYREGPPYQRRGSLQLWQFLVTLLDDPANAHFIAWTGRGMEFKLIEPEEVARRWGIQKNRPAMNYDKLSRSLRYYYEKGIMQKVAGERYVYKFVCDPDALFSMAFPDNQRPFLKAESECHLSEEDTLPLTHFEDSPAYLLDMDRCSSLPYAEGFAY
# How it was run: as §1
# HSF1 = HSF1 (Homo sapiens, UniProt Q00613 1-529); conditions: protein: recombinant; tags: N-terminal GST; chain copies: 3; dsDNA, one strand shown
# Sequence of HSF1 (Q00613 whole entry): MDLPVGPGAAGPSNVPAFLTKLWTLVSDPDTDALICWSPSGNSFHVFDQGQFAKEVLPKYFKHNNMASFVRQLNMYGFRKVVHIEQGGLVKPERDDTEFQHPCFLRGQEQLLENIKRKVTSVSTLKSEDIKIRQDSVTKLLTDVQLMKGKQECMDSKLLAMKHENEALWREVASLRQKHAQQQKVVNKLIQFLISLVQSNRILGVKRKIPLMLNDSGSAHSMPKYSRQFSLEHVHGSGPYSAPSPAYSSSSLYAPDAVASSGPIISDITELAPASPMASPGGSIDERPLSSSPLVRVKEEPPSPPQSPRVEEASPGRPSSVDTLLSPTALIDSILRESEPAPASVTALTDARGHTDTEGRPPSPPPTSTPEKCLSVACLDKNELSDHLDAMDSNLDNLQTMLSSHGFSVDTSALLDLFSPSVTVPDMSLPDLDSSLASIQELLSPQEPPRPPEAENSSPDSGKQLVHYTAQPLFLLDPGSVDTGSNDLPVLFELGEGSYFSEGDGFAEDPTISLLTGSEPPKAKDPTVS
# How it was run: as §1
# SPIC = biological target: T8, SPIC (Homo sapiens, UniProt Q8N5J4 1-248); conditions: protein: recombinant; tags: N-terminal GST; dsDNA, one strand shown
# T8 sequence: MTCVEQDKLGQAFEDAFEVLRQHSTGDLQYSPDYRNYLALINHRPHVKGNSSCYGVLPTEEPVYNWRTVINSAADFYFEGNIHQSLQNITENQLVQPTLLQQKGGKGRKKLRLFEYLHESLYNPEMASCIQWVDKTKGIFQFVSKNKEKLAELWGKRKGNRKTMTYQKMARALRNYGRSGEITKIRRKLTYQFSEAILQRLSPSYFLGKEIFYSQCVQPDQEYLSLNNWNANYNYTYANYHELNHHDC
# How it was run: as §1
# ELF4 = ELF4 (Homo sapiens, UniProt Q99607 1-663); conditions: protein: recombinant; tags: N-terminal GST; dsDNA, one strand shown
# Sequence of ELF4 (Q99607 whole entry): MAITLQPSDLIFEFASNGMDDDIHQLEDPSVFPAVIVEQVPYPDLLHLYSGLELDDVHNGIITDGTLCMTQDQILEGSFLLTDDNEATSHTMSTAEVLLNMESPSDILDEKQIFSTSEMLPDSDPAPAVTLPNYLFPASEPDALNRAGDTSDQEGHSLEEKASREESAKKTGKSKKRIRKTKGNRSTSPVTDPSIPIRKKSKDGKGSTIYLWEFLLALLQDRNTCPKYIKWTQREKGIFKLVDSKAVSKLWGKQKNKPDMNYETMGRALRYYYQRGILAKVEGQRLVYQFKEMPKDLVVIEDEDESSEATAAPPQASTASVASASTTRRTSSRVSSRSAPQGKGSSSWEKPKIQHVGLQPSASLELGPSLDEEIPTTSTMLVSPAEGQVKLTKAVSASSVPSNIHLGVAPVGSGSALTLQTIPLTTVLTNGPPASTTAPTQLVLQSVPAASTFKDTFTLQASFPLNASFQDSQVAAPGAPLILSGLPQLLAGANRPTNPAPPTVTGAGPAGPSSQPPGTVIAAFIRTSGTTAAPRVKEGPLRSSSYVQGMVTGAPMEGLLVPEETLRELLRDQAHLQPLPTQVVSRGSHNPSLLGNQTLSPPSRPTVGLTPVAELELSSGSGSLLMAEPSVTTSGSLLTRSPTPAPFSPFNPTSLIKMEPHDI
# How it was run: as §1
# ELK4 = biological target: T9, ELK4 (Homo sapiens, UniProt P28324-2 1-405); conditions: protein: recombinant; tags: N-terminal GST; dsDNA, one strand shown
# T9 sequence: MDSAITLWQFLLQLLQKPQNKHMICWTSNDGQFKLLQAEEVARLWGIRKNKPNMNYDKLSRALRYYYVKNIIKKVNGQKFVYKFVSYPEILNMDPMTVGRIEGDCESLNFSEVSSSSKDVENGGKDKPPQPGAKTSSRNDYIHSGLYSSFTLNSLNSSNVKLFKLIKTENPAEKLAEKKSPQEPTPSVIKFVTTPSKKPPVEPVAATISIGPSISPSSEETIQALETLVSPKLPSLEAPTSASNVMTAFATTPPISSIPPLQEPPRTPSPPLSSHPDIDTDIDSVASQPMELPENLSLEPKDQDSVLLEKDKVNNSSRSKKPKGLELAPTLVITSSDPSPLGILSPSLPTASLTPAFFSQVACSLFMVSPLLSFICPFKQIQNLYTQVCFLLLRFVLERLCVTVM
# How it was run: as §1
# ETV2 = biological target: T10, ETV2 (Homo sapiens, UniProt O00321 1-342); conditions: protein: recombinant; tags: N-terminal GST; dsDNA, one strand shown
# T10 sequence: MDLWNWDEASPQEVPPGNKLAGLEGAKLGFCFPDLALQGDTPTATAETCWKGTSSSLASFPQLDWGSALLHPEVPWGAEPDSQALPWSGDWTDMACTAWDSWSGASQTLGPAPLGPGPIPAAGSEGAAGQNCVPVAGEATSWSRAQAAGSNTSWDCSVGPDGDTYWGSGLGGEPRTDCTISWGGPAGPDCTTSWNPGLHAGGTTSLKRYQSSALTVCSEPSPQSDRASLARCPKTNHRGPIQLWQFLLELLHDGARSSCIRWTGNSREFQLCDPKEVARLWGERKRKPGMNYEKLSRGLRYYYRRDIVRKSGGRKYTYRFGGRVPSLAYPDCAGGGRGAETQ
# How it was run: as §1
# ELF3 = biological target: T11, ELF3 (Homo sapiens, UniProt P78545 1-371); conditions: protein: recombinant; tags: N-terminal GST; dsDNA, one strand shown
# T11 sequence: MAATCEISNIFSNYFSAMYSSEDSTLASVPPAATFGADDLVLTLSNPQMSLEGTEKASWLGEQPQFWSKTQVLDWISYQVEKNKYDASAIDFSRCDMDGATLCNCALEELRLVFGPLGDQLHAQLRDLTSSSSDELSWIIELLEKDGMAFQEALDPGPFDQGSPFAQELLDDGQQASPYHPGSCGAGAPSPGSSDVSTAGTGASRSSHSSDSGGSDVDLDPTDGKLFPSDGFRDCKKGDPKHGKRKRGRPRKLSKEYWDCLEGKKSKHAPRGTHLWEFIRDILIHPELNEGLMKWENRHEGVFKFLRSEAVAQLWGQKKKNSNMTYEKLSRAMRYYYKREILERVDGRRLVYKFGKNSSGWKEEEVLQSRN
# How it was run: as §1
# CRX = CRX (Homo sapiens, UniProt O43186 1-299); conditions: protein: recombinant; tags: N-terminal GST; dsDNA, one strand shown
# Sequence of CRX (O43186 whole entry): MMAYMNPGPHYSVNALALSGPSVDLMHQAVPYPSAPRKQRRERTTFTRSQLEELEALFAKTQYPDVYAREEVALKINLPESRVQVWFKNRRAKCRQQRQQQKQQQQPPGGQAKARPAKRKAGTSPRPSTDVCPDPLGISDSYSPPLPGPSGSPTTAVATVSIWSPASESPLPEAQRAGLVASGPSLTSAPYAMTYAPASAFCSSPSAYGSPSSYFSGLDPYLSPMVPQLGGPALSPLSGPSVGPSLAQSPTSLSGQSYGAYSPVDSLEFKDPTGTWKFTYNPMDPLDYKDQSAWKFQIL
# How it was run: as §1
# ETV1 = ETV1 (Homo sapiens, UniProt P50549 1-477); conditions: protein: recombinant; tags: N-terminal GST; dsDNA, one strand shown
# Sequence of ETV1 (P50549 whole entry): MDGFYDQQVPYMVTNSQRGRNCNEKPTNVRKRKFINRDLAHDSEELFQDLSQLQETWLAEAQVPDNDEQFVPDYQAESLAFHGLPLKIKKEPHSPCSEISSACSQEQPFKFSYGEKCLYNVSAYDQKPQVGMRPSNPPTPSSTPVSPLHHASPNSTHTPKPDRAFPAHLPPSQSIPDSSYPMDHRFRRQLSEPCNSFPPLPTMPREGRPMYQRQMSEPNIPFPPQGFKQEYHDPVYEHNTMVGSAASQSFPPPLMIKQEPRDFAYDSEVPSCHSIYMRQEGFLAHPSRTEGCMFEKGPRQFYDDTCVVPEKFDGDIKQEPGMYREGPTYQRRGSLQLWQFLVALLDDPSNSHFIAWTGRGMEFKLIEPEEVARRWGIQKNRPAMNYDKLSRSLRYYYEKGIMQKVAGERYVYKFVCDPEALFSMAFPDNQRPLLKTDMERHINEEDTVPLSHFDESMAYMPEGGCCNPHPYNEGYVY
# How it was run: as §1
sequence,measurement,setting,value
GATTCA,binding signal,FLI1,"1.11 fold enrichment (6-mer frequency, TF over GST control)"
same,binding signal,ELK1,"1.15 fold enrichment (6-mer frequency, TF over GST control)"
same,binding signal,GABPA,"1.17 fold enrichment (6-mer frequency, TF over GST control)"
same,binding signal,ERG,"1.11 fold enrichment (6-mer frequency, TF over GST control)"
same,binding signal,ELF1,"1.17 fold enrichment (6-mer frequency, TF over GST control)"
same,binding signal,EHF,"1.18 fold enrichment (6-mer frequency, TF over GST control)"
same,binding signal,SPI1,"1.16 fold enrichment (6-mer frequency, TF over GST control)"
same,binding signal,SPIB,"1.04 fold enrichment (6-mer frequency, TF over GST control)"
same,binding signal,ELK3,"1.1 fold enrichment (6-mer frequency, TF over GST control)"
same,binding signal,FEV,"1.08 fold enrichment (6-mer frequency, TF over GST control)"
same,binding signal,ETV5,"1.08 fold enrichment (6-mer frequency, TF over GST control)"
same,binding signal,HSF1,"1.13 fold enrichment (6-mer frequency, TF over GST control)"
same,binding signal,SPIC,"1.14 fold enrichment (6-mer frequency, TF over GST control)"
same,binding signal,ELF4,"1.15 fold enrichment (6-mer frequency, TF over GST control)"
same,binding signal,ELK4,"1.24 fold enrichment (6-mer frequency, TF over GST control)"
same,binding signal,ETV2,"1.08 fold enrichment (6-mer frequency, TF over GST control)"
same,binding signal,ELF3,"1.26 fold enrichment (6-mer frequency, TF over GST control)"
same,binding signal,CRX,"1.13 fold enrichment (6-mer frequency, TF over GST control)"
same,binding signal,ETV1,"1.15 fold enrichment (6-mer frequency, TF over GST control)"
